High-throughput results from PubChem BioAssay.
OPRM1-OPRD1 ag – OPRM1-OPRD1 heterodimerization agonism; cells, luminescence; activation, % at 9.3 µM; hit rate 0.3% among 340,000; AID 504326
HTR5A ag – activates human HTR5A in OPRM1-OPRD1 agonist counter-screen. hit rate 0.61% among 340,000. P47898. HTR5A agonist assay, luminescence, cell-based. activation, % at 9.3 µM. AID 504692; in the data active = activation mostly above about 9.5%, no sharp cut-off; inactive = mostly below about 7.6%
Target sequence (P47898 whole entry, looked up): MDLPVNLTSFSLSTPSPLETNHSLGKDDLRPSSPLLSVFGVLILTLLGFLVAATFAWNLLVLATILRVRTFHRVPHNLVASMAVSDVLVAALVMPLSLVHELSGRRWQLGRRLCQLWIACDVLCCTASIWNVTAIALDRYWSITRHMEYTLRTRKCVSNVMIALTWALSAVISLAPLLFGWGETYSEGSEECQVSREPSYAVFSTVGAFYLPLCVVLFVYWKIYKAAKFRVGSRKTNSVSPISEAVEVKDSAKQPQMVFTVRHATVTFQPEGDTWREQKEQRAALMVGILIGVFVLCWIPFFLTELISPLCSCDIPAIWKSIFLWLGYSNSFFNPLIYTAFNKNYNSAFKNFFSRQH
MOR-DOR inv ag – mu-delta opioid heterodimer inverse agonism; cell-based MOR-DOR heterodimer luminescence; AID 504357; inhibition, % at 9.3 µM; hit rate 0.21% among 340,000; in the data active = inhibition above about 22%, passing the limit was not always enough
HTR5A inv ctr – HTR5A inverse agonism, opioid heterodimer counter-screen | P47898 | HTR5A cell line, luminescence | inhibition, % at 9.3 µM | hit rate 0.083% among 340,000 | AID 504634; in the data active = inhibition mostly above about 23%, no sharp cut-off; inactive = mostly below about 18%
MOR-DOR ag conf – confirmation of human OPRM1-OPRD1 heterodimerization agonists; activation, % at 9.3 µM; cells, MOR-DOR heterodimerization, luminescence complementation; hit rate 45% among 830; shares compounds with OPRM1-OPRD1 ag
HTR5A ag counter – counter-screen for OPRM1-OPRD1 agonists: human HTR5A agonism. shares compounds with OPRM1-OPRD1 ag. HTR5A agonist counterscreen, cell luminescence. activation, % at 9.3 µM. hit rate 8% among 830. AID 504905; in the data active = activation above about 17%
A number is an active result; i = inactive; nt = not tested or not shown. Compounds with a hit are over-represented: about 1.1% of the library has one in this group of screens. Rule as the data show it, unless noted: active = activation above about 18%; inactive = the rest.

SMILES	OPRM1-OPRD1 ag	HTR5A ag	MOR-DOR inv ag	HTR5A inv ctr	MOR-DOR ag conf	HTR5A ag counter
Cc1cccc(C(=O)OCC(=O)c2ccc3c(c2)OCO3)c1O	i	i	i	i	nt	nt
CCNC(=S)NS(=O)(=O)c1ccccc1	i	i	i	i	nt	nt
CC(=O)NC(Cc1ccccc1)C(C)=O (configuration not stated)	i	i	i	i	nt	nt
c1ccc(C2[C@H]3CN(Cc4cccnc4)[C@H](c4ccccc4)C34CC2(c2cccnc2)C4)cc1 (some centres not stated)	80	i	i	i	75	i
COc1ccc(C2CC(c3ccc4ccccc4c3OC(C)=O)=NN2C(C)=O)cc1 (configuration not stated)	129.3	i	i	i	21.4	i
O=C(Nc1ccncc1)c1cc(-c2cccc(Br)c2)nc2ccccc12	52	26	i	i	i	i
Cc1cc(OC(F)F)ccc1NC(=S)NCCc1ccccc1	i	i	i	i	nt	nt
Cc1oc2nc(SCC(=O)NCCCO)nc(N)c2c1C	i	i	i	i	nt	nt
O=C(Nc1ccccn1)c1cc(-c2cccnc2)nc2ccc(Br)cc12	32.8	i	i	i	20.1	i
COc1ccc(C(CNC(=O)c2cccc(NS(=O)(=O)c3ccc(Br)cc3)c2)N(C)C)cc1 (configuration not stated)	73.8	i	i	i	i	i
CCOC(=O)N1CCN(Cc2cn3ccccc3n2)CC1	i	i	i	i	nt	nt
O=C(Oc1ccc2c(c1)OCO2)c1cc2c(s1)CCC2	22.5	i	i	i	i	i
Brc1ccc(-c2nn3c(-c4ccccn4)nnc3s2)o1	i	i	i	i	nt	nt
O=C1C=C(NCCc2cc(Br)c(O)c(Br)c2)C(=O)c2ncccc21	35.8	i	i	i	i	i
CCOC(=O)N1CCc2c(sc3nc4n(c(=O)c23)N=C(c2ccc(OC)cc2)CS4)C1	26	i	i	i	i	i
O=C(COc1ccc(/C=N/NC(=O)c2cc3ccccc3o2)cc1Br)Nc1ccccc1	45	i	i	i	41	i
CN(C)C(CNC(=O)c1ccc2ccccc2c1)c1ccco1 (configuration not stated)	30	i	i	i	33	i
c1ccc(SCc2cn3cccnc3n2)nc1	i	i	i	i	nt	nt
COc1cc([N+](=O)[O-])ccc1NC(=O)/C=C\C(=O)O	i	i	i	i	nt	nt
COc1ccccc1N1CCN(C(c2cccs2)C(C)NC(=O)c2ccco2)CC1 (configuration not stated)	91.3	i	i	i	119.3	i
C#CCn1cc(/C=N/Nc2nc3ccccc3[nH]2)c2ccccc21	33.4	i	i	i	i	i
Cc1ccc(C)c(N2CCN(C(=S)Nc3ccc4nc(N5CCN(C)CC5)cc(C)c4c3)CC2)c1	18.3	i	i	i	21.6	i
CN(C)C(CNC(=O)c1ccc2nc[nH]c2c1)c1ccccc1 (configuration not stated)	24.6	i	i	i	i	i
CC(=O)CSc1ccc(-c2nc3cc(C)c(C)cc3[nH]2)cn1	47.2	i	i	i	32.4	i
CCCCNC(=S)NNC(=O)c1cc(C2CC2)nc2ccccc12	i	i	i	i	nt	nt
SMILES	OPRM1-OPRD1 ag	HTR5A ag	MOR-DOR inv ag	HTR5A inv ctr	MOR-DOR ag conf	HTR5A ag counter
O=C(CN1C(=O)NC(c2ccc(F)cc2)C1=O)Nc1ccc2c(c1)OCCO2 (configuration not stated)	i	i	i	i	nt	nt
CCN(CC)CCNCc1cc(Cl)c(OCC(=O)Nc2ccccc2)c(OC)c1	i	i	i	i	nt	nt
COc1ccc(-c2n[nH]c(=S)o2)c(OC)c1	i	i	i	i	nt	nt
CCOC(=O)C1(CC2CC2)CCN(Cc2ccc3cccc(F)c3n2)CC1	24	i	i	i	28	i
COc1ccc(NS(=O)(=O)c2cc(NC(=O)c3ccc(F)cc3)ccc2OC)cc1	i	i	i	i	nt	nt
Cc1ccc(-c2cc(C(=O)Nc3cc(C)ccc3C)[nH]n2)c(O)c1	i	i	i	i	nt	nt
Cc1ccc(N(C(=O)C(F)(F)F)C(C(=O)NC2CCCCC2)c2cccs2)cc1 (configuration not stated)	18	i	i	i	i	i
COc1cc(Br)c(/C=C/c2ccc3cccc(O)c3n2)cc1OC	i	i	i	i	nt	nt
O=C(c1ccc(Cl)cc1)C1CCN(C(=O)c2ccccc2F)CC1	i	i	i	i	nt	nt
